Compounds with a hit are over-represented: about 12% of the library has one in this group of screens.
G9a block: qHTS Assay for Inhibitors of Histone Lysine Methyltransferase G9a; Histone-lysine N-methyltransferase EHMT2 (Homo sapiens), Q96KQ7; G9a H3K9 monomethylation, AlphaScreen, 2 h; Potency, µM (series often up to 102 µM), usual class: inhibitors; 8.8% of 350,000 active; AID 504332, 2011; note: nearly all actives have a fitted effect of over 75% in size
Target sequence (Q96KQ7 913-1193 limits assumed): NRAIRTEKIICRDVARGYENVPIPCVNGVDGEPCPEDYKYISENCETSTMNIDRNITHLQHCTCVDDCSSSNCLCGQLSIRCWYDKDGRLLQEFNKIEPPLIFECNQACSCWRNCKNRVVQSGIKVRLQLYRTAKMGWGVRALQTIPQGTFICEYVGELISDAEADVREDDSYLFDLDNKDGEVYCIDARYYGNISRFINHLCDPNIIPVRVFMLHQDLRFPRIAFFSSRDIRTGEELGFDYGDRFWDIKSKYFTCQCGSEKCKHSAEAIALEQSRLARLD
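Signal arises when biotinylated H3K9 peptide, once monomethylated, bridges streptavidin donor and antibody-captured acceptor beads. Enzyme at 20 nM was preincubated 15 min with test compounds; peptide 500 nM and SAM 20 uM then reacted for 2 h.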
PI5P4K alpha inh: qHTS for Inhibitors of phosphatidylinositol 5-phosphate 4-kinase (PI5P4K); Phosphatidylinositol 5-phosphate 4-kinase type-2 alpha (Homo sapiens), P48426; PI5P4Kalpha enzyme, ADP-Glo luminescence, 60 min; stronger effect = lower value; max response, %; 1.2% of 330,000 active; AID 652105, 2013; active = max response of -50% or lower; inconclusive = between -30% and -50%; inactive = -30% or higher; note: value at the top dose of about 77 µM
Target sequence (P48426 whole entry, looked up): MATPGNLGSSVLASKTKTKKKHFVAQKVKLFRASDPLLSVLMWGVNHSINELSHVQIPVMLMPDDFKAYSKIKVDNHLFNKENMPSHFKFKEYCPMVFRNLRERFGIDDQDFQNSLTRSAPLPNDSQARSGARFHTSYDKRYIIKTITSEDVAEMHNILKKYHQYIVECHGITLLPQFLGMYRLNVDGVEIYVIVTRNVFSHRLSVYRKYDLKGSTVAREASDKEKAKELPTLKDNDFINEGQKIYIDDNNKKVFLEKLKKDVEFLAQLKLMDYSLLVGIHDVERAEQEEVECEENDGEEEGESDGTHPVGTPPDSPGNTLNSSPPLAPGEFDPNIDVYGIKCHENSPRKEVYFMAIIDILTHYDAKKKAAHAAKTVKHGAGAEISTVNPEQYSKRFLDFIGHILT
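Compounds were pin-transferred onto PI5P4Kalpha and substrate in HEPES pH 7.4 buffer with EGTA, CHAPS and 5% DMSO. ATP (5 microM final) started the reaction, which ran 60 minutes at room temperature before ADP-Glo detection.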
BAZ2B block: qHTS Assay for Inhibitors of BAZ2B; Bromodomain adjacent to zinc finger domain protein 2B (Homo sapiens), Q9UIF8; AlphaScreen BAZ2B-H3K14Ac peptide displacement; Potency, µM (highest dose often 114 µM), usual class: inhibitors; 4.4% of 360,000 active; AID 504333, 2011; note: nearly all actives have a fitted effect of over 60% in size
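AlphaScreen luminescence quantifies BAZ2B engagement of H3K14Ac peptide; the protein and biotinylated peptide are both at 50 nM final, buffer PBS pH 7.4 with 0.01% Tween-20, all steps at room temperature.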
HP1b binding inh: HTS for Inhibitors of HP1-beta Chromodomain Interactions with Methylated Histone Tails; AID 540317, 2011; 0.56% of 390,000 active; AlphaScreen HP1-beta / biotin-H3K9me3 peptide binding; Potency, µM (doses to about 114 µM), usual class: inhibitors; Chromobox protein homolog 1 (Homo sapiens), P83916; note: nearly all actives have a fitted effect of over 70% in size
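Compound inhibition of the preformed complex between 50 nM HP1-beta and 50 nM biotinylated H3K9me3 peptide was read by AlphaScreen. Buffer was PBS pH 7.4 with 0.01% Tween-20. Incubations ran 30 min at room temperature, with 10 ug/mL donor/acceptor beads.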
JMJD2A Tudor inh: qHTS Assay for Inhibitors of JMJD2A-Tudor Domain. AlphaScreen JMJD2A-Tudor / H3K4me3 peptide binding. Potency, µM (top dose mostly 114 µM), hits mostly inhibitors. AID 504339, 2011. Lysine-specific demethylase 4A (Homo sapiens), O75164. 4.4% of 390,000 active; note: nearly all actives have a fitted effect of over 50% in size
PLK1 PBD block: qHTS for Inhibitors of PLK1-PDB (polo-like kinase 1 - polo-box domain): Primary Screen; Serine/threonine-protein kinase PLK1 (Homo sapiens), P53350; 2.8% of 360,000 active; Plk1 PBD binding of FITC phosphopeptide, fluorescence polarization; AID 720504, 2013; Potency, µM, usual class: inhibitors; note: series mostly up to about 57 µM; nearly all actives have a fitted effect of over 65% in size
Large screens that a line does not name were inactive. Unless noted, calls come from the whole dose curve; as a rule, active = well fitted curve in the direction sought with a large enough effect; inconclusive = small, poorly fitted or top-dose-only effect, or another doubt; inactive = no such curve, though single readings can be large; an effect the other way counts as inactive or inconclusive.

CCCN1CNc2c(c(=O)[nH]c(=S)n2CCc2cccs2)C1	none (no result: G9a block, PI5P4K alpha inh, BAZ2B block, PLK1 PBD block)
CCCCn1c(N)c(N(CC(C)C)C(=O)CSC(C)C(=O)Nc2cc(C)on2)c(=O)[nH]c1=O (centres undefined)	G9a block 56µM
O=C(/C=C/c1ccco1)NC(=S)Nc1ccccn1	G9a block inconclusive, BAZ2B block 56.2µM, JMJD2A Tudor inh 79.4µM, PLK1 PBD block inconclusive
CCN1C(=O)N[C@@H](c2cccc(F)c2)C(C(C)=O)=C1C	none (no result: G9a block, BAZ2B block)
CCNC(=O)NC(=O)CSc1ccc(S(=O)(=O)N2CCOCC2)cn1	none (no result: G9a block, BAZ2B block)
CC1(C)SC2C(NC(=O)C(NC(=O)N3CCNC3=O)c3ccccc3)C(=O)N2C1C(=O)O (centres undefined)	none (no result: PI5P4K alpha inh, BAZ2B block, HP1b binding inh, JMJD2A Tudor inh, PLK1 PBD block)
CCOC(=O)c1c(NC(=O)CSc2ccccc2C(=O)O)sc(C)c1C	BAZ2B block 50µM
Cc1ccc(C2(c3ccccc3)NC(=O)N(CC(=O)NC3CCCCC3)C2=O)cc1C (centres undefined)	G9a block 14.1µM
CC1=C(C(=O)Nc2ccccc2)C(c2ccccn2)n2nc(SCc3ccccc3)nc2N1 (centres undefined)	G9a block inconclusive (no result: PI5P4K alpha inh, PLK1 PBD block)
Oc1cccc(/C=N/N2CCN(C3c4ccccc4-c4ccccc43)CC2)c1	G9a block inconclusive, BAZ2B block inconclusive, HP1b binding inh inconclusive, JMJD2A Tudor inh 40µM
CCn1c2cc(C)sc2c2cnn(Cc3ccccc3F)c(=O)c21	none (no result: G9a block, PI5P4K alpha inh, BAZ2B block, HP1b binding inh, PLK1 PBD block)
S=c1[nH]nc(COc2ccccc2)n1/N=C/c1cccs1	G9a block 1.4µM, JMJD2A Tudor inh inconclusive
S=c1nc(C2CCCCC2)[nH][nH]1	G9a block inconclusive, JMJD2A Tudor inh 5µM, PLK1 PBD block 27µM (no result: PI5P4K alpha inh)
O=C(NCc1ccco1)c1cc([N+](=O)[O-])ccc1N1CCCCC1	G9a block inconclusive, BAZ2B block inconclusive, JMJD2A Tudor inh inconclusive, PLK1 PBD block 24µM
Cc1cccc(NC(=O)CSc2nc3sc(C)cc3c(=O)n2C)c1	JMJD2A Tudor inh inconclusive, PLK1 PBD block 27µM (no result: G9a block, BAZ2B block)
CC(NC(=O)c1ccc(Cn2cc([N+](=O)[O-])cn2)cc1)c1ccccc1 (centres undefined)	JMJD2A Tudor inh 50.1µM, PLK1 PBD block 26.7µM
CCOC(=O)c1ccccc1NC(=O)c1cc2c(=O)oc3ccc(C)cc3c2s1	none (no result: PI5P4K alpha inh, PLK1 PBD block)
COc1ccc2c(c1)c(C)cc[n+]2Cc1ccccc1	none
COc1ccc(C(=O)c2cc3ccc(O)cc3oc2=O)cc1	none (no result: PI5P4K alpha inh)
Cc1ccc(C(=O)N2CCC2(C)C(=O)NC(C)C)cc1 (centres undefined)	none (no result: G9a block, BAZ2B block, HP1b binding inh, JMJD2A Tudor inh)
C=CCOC1=CS(=O)(=O)N(Cc2ccc(Br)cc2)c2ccc(Br)cc21	PLK1 PBD block inconclusive (no result: G9a block, BAZ2B block)
CCc1nc2nc(C)c(NS(=O)(=O)c3ccc(F)cc3)c(=O)n2[nH]1	G9a block 25µM
O=c1c(-c2ccc(F)cc2)[n+]([O-])c2ccccc2n1OCc1ccccn1	PLK1 PBD block 21µM
CCOC(=O)[C@]12CCCC=C1N(Cc1cccc3ccccc13)C(=O)[C@H](CC(=O)NCCCN1CCCC1=O)C2	none (no result: G9a block, BAZ2B block, HP1b binding inh, JMJD2A Tudor inh)
COCCn1nnnc1CN1CCC(O)(c2cccc(C(F)(F)F)c2)CC1	G9a block 79.4µM (no result: PI5P4K alpha inh)
CCOC(=O)c1sc(N2C(=O)c3oc4ccc(F)cc4c(=O)c3C2c2ccc(O)cc2)nc1C (centres undefined)	none (no result: PI5P4K alpha inh, PLK1 PBD block)
O=Cc1ccc(Sc2nnc(-c3ccccc3)o2)c([N+](=O)[O-])c1	G9a block 39.8µM, BAZ2B block 44.7µM, JMJD2A Tudor inh inconclusive, PLK1 PBD block inconclusive (no result: PI5P4K alpha inh)
COC(=O)CCC(=O)OC1(C)C(=O)C=C2C=C(C3CC3)N(CCCOC(C)C)C=C2C1=O (centres undefined)	PLK1 PBD block 29.9µM
Cc1ccc(CCNC(=O)C2CCCN(S(=O)(=O)c3ccc4c(c3)oc(=O)n4C)C2)cc1 (centres undefined)	none (no result: PI5P4K alpha inh, PLK1 PBD block)
CCS(=O)(=O)c1ccc(OC)c(N=Nc2ccc(O)c3ncccc23)c1	G9a block 14µM, BAZ2B block 8.9µM, JMJD2A Tudor inh 40µM
O=C(NC1CC(=O)N(c2ccc(F)cc2)C1)C1CCCC1 (centres undefined)	none (no result: PI5P4K alpha inh, PLK1 PBD block)
CCn1c(-c2cc3c(C(F)(F)F)nn(C)c3s2)n[nH]c1=S	G9a block 5.62µM, JMJD2A Tudor inh 8.91µM (no result: PI5P4K alpha inh)
CCOC(=O)c1c(C)[nH]sc1=S	G9a block 3.5µM, HP1b binding inh inconclusive, JMJD2A Tudor inh 25µM, PLK1 PBD block inconclusive
C[C@H](NC(=O)c1cccc([N+](=O)[O-])c1)C(=O)OCC(=O)c1ccccc1Br	none (no result: G9a block, BAZ2B block)
Cc1ccccc1CNS(=O)(=O)c1c(C(=O)N2CCCC2)c(C)n(C)c1C	PLK1 PBD block inconclusive
CC(=O)c1sc2nc(C)cc(C)c2c1N	none (no result: PI5P4K alpha inh)
Nc1nnc(SCC(=O)NNC(=O)c2ccc(Cl)cc2)s1	G9a block 8.91µM
c1ccc(CN2CCN(CCOCCOc3ccc4c(c3)CCC4)CC2)cc1	BAZ2B block inconclusive, HP1b binding inh inconclusive, JMJD2A Tudor inh 0.79µM (no result: G9a block)
CO[C@H]1OC2O[C@@]3(C)CC[C@H]4[C@H](C)CC[C@@H]([C@H]1C)[C@@]24OO3 (some centres undefined)	none (no result: PI5P4K alpha inh, BAZ2B block, HP1b binding inh, JMJD2A Tudor inh, PLK1 PBD block)
CSc1ccc(CCNC(=O)C(C)n2c(C)c3cnn(-c4ccccc4)c(=O)c3c2C)cc1 (centres undefined)	JMJD2A Tudor inh inconclusive (no result: PI5P4K alpha inh, PLK1 PBD block)
Cc1ccc(/C(O)=C2/C(=O)C(=O)N(c3ccccn3)C2c2ccc(F)cc2)cc1 (centres undefined)	G9a block 39.8µM
Cc1cccc(-n2c(-c3csc(C)c3C)n[nH]c2=S)c1	G9a block 1.12µM, JMJD2A Tudor inh 22.4µM
Cc1ccccc1N=C1SCCN1C(=O)CN1C(=O)NC2(CCCC2)C1=O	G9a block inconclusive
CNC(=O)CCCCCNS(=O)(=O)c1ccc(C)cc1	HP1b binding inh inconclusive, PLK1 PBD block 19µM
O=C(CSc1nnc(NC(=O)c2ccccc2)s1)NCC1CCCO1 (centres undefined)	G9a block inconclusive
Cc1nc(-c2ccc(C)c(N3CCN(C(=O)Nc4ccc(Br)cc4)CC3)c2)no1	none (no result: PI5P4K alpha inh, PLK1 PBD block)
O=C(CN1CCN(c2ccc(O)cc2)CC1)NC(=O)NCc1ccco1	G9a block 7.9µM, HP1b binding inh inconclusive
Cc1cccc(-c2nnn3c2nc(NCCc2ccc(S(N)(=O)=O)cc2)c2cc(Cl)ccc23)c1	none (no result: PI5P4K alpha inh, PLK1 PBD block)
O=C(Cc1ccc(S(=O)(=O)N2CCOCC2)s1)Nc1ccc(S(=O)(=O)N2CCCCC2)cc1	G9a block 45µM

High-throughput results as filed in PubChem.
